Test [1] in a line: NCI Yeast Anticancer Drug Screen. Data for the rad50 strain (AID 155).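 Also: 0% = growth of vehicle-only cultures of the same strain.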 The conditions noted are these: S. cerevisiae rad50 strain growth inhibition, active compounds read high. In a few lines:
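Readout: growth inhibition relative to vehicle-treated cultures. Compound exposure was carried out in a genetically defined yeast strain deficient in DNA damage repair.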

Test [2] can be described thus: NCI Yeast Anticancer Drug Screen. Data for the mec2-1 strain (AID 157). Particulars: S. cerevisiae mec2-1 strain, active compounds read high. In a few lines:
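mec2-1 yeast strain, carrying an alteration in DNA damage repair or cell cycle control, was exposed to compounds; growth inhibition was measured relative to vehicle-treated controls.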

Test [3] in a line: NCI Yeast Anticancer Drug Screen. Data for the sgs1 mgt1 strain (AID 161).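 Also: 0% = growth of cultures given vehicle only.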 The conditions noted are these: S. cerevisiae sgs1 mgt1 strain, active compounds read high. Put shortly:
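Percent growth inhibition was derived by comparing compound-exposed mutant yeast with vehicle-exposed cultures. The strain carries alterations in DNA damage repair.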

A short description of test [4]: NCI Yeast Anticancer Drug Screen. Data for the cln2 rad14 strain (AID 165).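 Also: 0% = growth equal to vehicle treated cultures.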 The conditions noted are these: S. cerevisiae cln2 rad14 strain, active compounds read high. Put shortly: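 Yeast carrying cln2 and rad14 alterations (cell cycle control and DNA damage repair) were exposed to compounds. Growth inhibition was measured against vehicle-treated controls.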
Test [5] in a line: NCI Yeast Anticancer Drug Screen. Data for the bub3 strain (AID 167). The conditions noted are these: S. cerevisiae bub3 mutant strain, active compounds read high. Put shortly:
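Readout: yeast growth inhibition, expressed relative to vehicle-only wells. The test organism is a mutant strain from a panel with lesions in DNA repair or checkpoint genes.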

A short description of test [6]: NCI Yeast Anticancer Drug Screen. Data for the mlh1 rad18 strain (AID 175). Particulars: S. cerevisiae mlh1 rad18 strain growth inhibition, active compounds read high. In a few lines:
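Growth inhibition of the yeast strain was measured after compound exposure and expressed relative to vehicle-treated controls. The strain carries defined defects in DNA damage repair.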

[7] abbreviates: at 5.0 µM (retest, dose inferred, filed as 0.5).
[8] abbreviates: at 50.0 µM (retest, dose inferred, filed as 5.0).

Compounds without any hit were thinned out: in the full panel of roughly 79,000, 15% have a hit. Unmarked numbers belong to inactive results. Active and inactive are the calls of the source. Rule as the data show it: active = growth inhibition above about 70%; inactive = the rest.

As to `CC(=O)C1CCC2C1(C)CC1OC13C21C=CC2(CC(O)CCC23C)C2C(=O)OC(=O)C21` (configuration not stated), the growth inhibition is -1% in test [1] (setting [7]); 98% (active) in test [1] (setting [8]); 99.4% (active) in test [1] (at 50.0 µM); 4% in test [2] (setting [7]); 97% (active) in test [2] (setting [8]); 91.5% (active) in test [2] (at 50.0 µM). Moreover, the growth inhibition is 2% in test [3] (setting [7]); 99% (active) in test [3] (setting [8]); 99.3% (active) in test [3] (at 50.0 µM); 3% in test [4] (setting [7]); 98% (active) in test [4] (setting [8]); 99.6% (active) in test [4] (at 50.0 µM). For the same molecule, the growth inhibition was 2% in test [5] (setting [7]); 98% (active) in test [5] (setting [8]); 95.7% (active) in test [5] (at 50.0 µM); 23% in test [6] (setting [7]); 99% (active) in test [6] (setting [8]); 99.2% (active) in test [6] (at 50.0 µM).

On to `CCCN(CCC)C(=O)C(C)C`, for which the growth inhibition in test [1] (setting [7]) is 1%; in test [1] (setting [8]), -1%; in test [1] (at 50.0 µM), 9.95%; in test [2] (setting [7]), 2%; in test [2] (setting [8]), -4%; in test [2] (at 50.0 µM), -5.6%. Besides, the growth inhibition in test [3] (setting [7]) was -1%; in test [3] (setting [8]) it was -7%; in test [3] (at 50.0 µM), -5.3%; in test [4] (setting [7]) it was 0%; in test [4] (setting [8]), -4%; in test [4] (at 50.0 µM), 32.5%. The growth inhibition was -2% in test [5] (setting [7]); -2% in test [5] (setting [8]); -13.1% in test [5] (at 50.0 µM); 3% in test [6] (setting [7]); -3% in test [6] (setting [8]); 16.1% in test [6] (at 50.0 µM).

As to `O=C(Nc1cccc(Cl)c1)OCCOC(=O)Nc1cccc(Cl)c1`, the growth inhibition in test [1] (setting [7]) is 30%; in test [1] (setting [8]), 99% (active); in test [1] (at 50.0 µM), 99.5% (active); in test [2] (setting [7]) it was 3%; in test [2] (setting [8]), 99% (active); in test [2] (at 50.0 µM) it was 99.2% (active). Further, the growth inhibition was 22% in test [3] (setting [7]); 100% (active) in test [3] (setting [8]); 99.3% (active) in test [3] (at 50.0 µM); 2% in test [4] (setting [7]); 98% (active) in test [4] (setting [8]); 98.4% (active) in test [4] (at 50.0 µM). The growth inhibition was -4% in test [5] (setting [7]); 99% (active) in test [5] (setting [8]); 99.4% (active) in test [5] (at 50.0 µM); 4% in test [6] (setting [7]); 98% (active) in test [6] (setting [8]); 98.9% (active) in test [6] (at 50.0 µM).

`O=C1N=c2ccc(Br)cc2=C1c1sc(=O)n(Cc2nc3ccccc3[nH]2)c1O`: the growth inhibition is 3% in test [1] (setting [7]); -8% in test [1] (setting [8]); 70.5% (active) in test [1] (at 50.0 µM); -11% in test [2] (setting [7]); 8% in test [2] (setting [8]); 54% in test [2] (at 50.0 µM). Further, the growth inhibition was -2% in test [3] (setting [7]); 4% in test [3] (setting [8]); 79.2% (active) in test [3] (at 50.0 µM); -6% in test [4] (setting [7]); 6% in test [4] (setting [8]); 55.7% in test [4] (at 50.0 µM). Further, the growth inhibition in test [5] (setting [7]) is 1%; in test [5] (setting [8]), 13%; in test [5] (at 50.0 µM), 9.4%; in test [6] (setting [7]), 0%; in test [6] (setting [8]), 38%; in test [6] (at 50.0 µM), 88.7% (active).

On to `CCC[CH2][Ge]([CH2]CCC)([CH2]CCC)[O]C(=O)CC(=O)c1ccccc1`, for which the growth inhibition in test [1] (setting [7]) was 10%; in test [1] (setting [8]), 62%; in test [1] (at 50.0 µM) it was 53.3%; in test [2] (setting [7]), -3%; in test [2] (setting [8]) it was 65%; in test [2] (at 50.0 µM), 45.1%. The growth inhibition in test [3] (setting [7]) was 6%; in test [3] (setting [8]), 41%; in test [3] (at 50.0 µM) it was 32.2%; in test [4] (setting [7]), 1%; in test [4] (setting [8]), 20%; in test [4] (at 50.0 µM) it was 43.5%. Also, the growth inhibition was -17% in test [5] (setting [7]); 27% in test [5] (setting [8]); 79.5% (active) in test [5] (at 50.0 µM); -1% in test [6] (setting [7]); 46% in test [6] (setting [8]); 67.4% in test [6] (at 50.0 µM).

Consider `COc1ccc(C2C(C#N)(C#N)C2(C#N)C#N)cc1`, for which the growth inhibition was 16% in test [1] (setting [7]); 98% (active) in test [1] (setting [8]); 63.5% in test [1] (at 50.0 µM); 19% in test [2] (setting [7]); 99% (active) in test [2] (setting [8]); 96.5% (active) in test [2] (at 50.0 µM). Besides, the growth inhibition is 21% in test [3] (setting [7]); 98% (active) in test [3] (setting [8]); 98.3% (active) in test [3] (at 50.0 µM); 2% in test [4] (setting [7]); 99% (active) in test [4] (setting [8]); 88% (active) in test [4] (at 50.0 µM). The growth inhibition in test [5] (setting [7]) is 6%; in test [5] (setting [8]), 98% (active); in test [5] (at 50.0 µM), 94.8% (active); in test [6] (setting [7]), 22%; in test [6] (setting [8]), 99% (active); in test [6] (at 50.0 µM), 92.7% (active).

As for `COc1ccc(C(c2ccccc2C(=O)O)c2ccc(OC)c3ccccc23)c2ccccc12`, the growth inhibition is 47% in test [1] (setting [7]); 94% (active) in test [1] (setting [8]); 59.6% in test [1] (at 50.0 µM); 70% (active) in test [2] (setting [7]); 96% (active) in test [2] (setting [8]); 88.8% (active) in test [2] (at 50.0 µM). Further, the growth inhibition in test [3] (setting [7]) was 97% (active); in test [3] (setting [8]), 96% (active); in test [3] (at 50.0 µM), 87.8% (active); in test [4] (setting [7]), 96% (active); in test [4] (setting [8]), 95% (active); in test [4] (at 50.0 µM), 89% (active). The growth inhibition is 94% (active) in test [5] (setting [7]); 95% (active) in test [5] (setting [8]); 89.8% (active) in test [5] (at 50.0 µM); 97% (active) in test [6] (setting [7]); 96% (active) in test [6] (setting [8]); 88.7% (active) in test [6] (at 50.0 µM).

For the molecule `C/C=C/C/C=C/CCC(=O)C1OC1C(N)=O` (configuration not stated), the growth inhibition in test [1] (setting [7]) is 98% (active); in test [1] (setting [8]), 99% (active); in test [1] (at 50.0 µM), 92.3% (active); in test [2] (setting [7]) it was 99% (active); in test [2] (setting [8]), 99% (active); in test [2] (at 50.0 µM), 93.3% (active). Also, the growth inhibition in test [3] (setting [7]) was 99% (active); in test [3] (setting [8]), 99% (active); in test [3] (at 50.0 µM), 93.3% (active); in test [4] (setting [7]), 98% (active); in test [4] (setting [8]) it was 99% (active); in test [4] (at 50.0 µM) it was 91.4% (active). Further, the growth inhibition was 99% (active) in test [5] (setting [7]); 98% (active) in test [5] (setting [8]); 91.8% (active) in test [5] (at 50.0 µM); 99% (active) in test [6] (setting [7]); 99% (active) in test [6] (setting [8]); 91.8% (active) in test [6] (at 50.0 µM).

Regarding `[O-]/[N+]1=[N+](\[O-])c2ccccc2CCc2ccccc21`, the growth inhibition was -1% in test [1] (setting [7]); -4% in test [1] (setting [8]); 3.8% in test [1] (at 50.0 µM); -1% in test [2] (setting [7]); 1% in test [2] (setting [8]); -4.65% in test [2] (at 50.0 µM). For the same molecule, the growth inhibition in test [3] (setting [7]) was 4%; in test [3] (setting [8]), 1%; in test [3] (at 50.0 µM), 40.1%; in test [4] (setting [7]), -1%; in test [4] (setting [8]), -4%; in test [4] (at 50.0 µM), 1%. The growth inhibition in test [5] (setting [7]) is -1%; in test [5] (setting [8]), 0%; in test [5] (at 50.0 µM), 15.4%; in test [6] (setting [7]), -3%; in test [6] (setting [8]), 3%; in test [6] (at 50.0 µM) it was 1.6%.

For the origin of these results see PubChem BioAssay (NCI).
